This is a sample that favours compounds with a hit; in the whole collection about 3.7% have one here.
MITF TRPM1 HTS = activators of MITF-driven TRPM1 promoter reporter, primary screen, cell-based, SK-MEL-5, luciferase, single point; SK-MEL-5 TRPM1-promoter luciferase, 24 h; % of positive control, neutral wells = 0; activation, % at 12.5 µM; 0.75% of 300,000 active; AID 588334, 2011;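 active means mean activation of at least 80% with every replicate also reaching 80%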;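 further: 0% = neutral control wells and 100% = parthenolide positive control wells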
Wnt bcat act = Wnt/beta-catenin pathway activators, primary screen, cell-based, plate reader, single point. Wnt/beta-catenin reporter cell assay, activator. activation, % at 9.35 µM. 1.2% of 300,000 active. AID 743398, 2014; in the data active means activation above about 30%, passing the limit was not always enough;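 further: 0% = neutral control wells and 100% = positive control wells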
AF4-AF9 inh = inhibitors of AF4 peptide binding to AF9, primary screen, biochemical, AlphaScreen, biotin-AF4 peptide, FLAG-AF9, single point; inhibition, % at 10 µM; 0.47% of 350,000 active; Protein AF-9 (Homo sapiens), P42568; AID 651704, 2012;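 active means every replicate reaching a set inhibition limit, whatever the replicate mean, cut at about 25% in these data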;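 further: 0% = plate neutral control median and 100% = total signal loss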
Target sequence (P42568 whole entry, looked up): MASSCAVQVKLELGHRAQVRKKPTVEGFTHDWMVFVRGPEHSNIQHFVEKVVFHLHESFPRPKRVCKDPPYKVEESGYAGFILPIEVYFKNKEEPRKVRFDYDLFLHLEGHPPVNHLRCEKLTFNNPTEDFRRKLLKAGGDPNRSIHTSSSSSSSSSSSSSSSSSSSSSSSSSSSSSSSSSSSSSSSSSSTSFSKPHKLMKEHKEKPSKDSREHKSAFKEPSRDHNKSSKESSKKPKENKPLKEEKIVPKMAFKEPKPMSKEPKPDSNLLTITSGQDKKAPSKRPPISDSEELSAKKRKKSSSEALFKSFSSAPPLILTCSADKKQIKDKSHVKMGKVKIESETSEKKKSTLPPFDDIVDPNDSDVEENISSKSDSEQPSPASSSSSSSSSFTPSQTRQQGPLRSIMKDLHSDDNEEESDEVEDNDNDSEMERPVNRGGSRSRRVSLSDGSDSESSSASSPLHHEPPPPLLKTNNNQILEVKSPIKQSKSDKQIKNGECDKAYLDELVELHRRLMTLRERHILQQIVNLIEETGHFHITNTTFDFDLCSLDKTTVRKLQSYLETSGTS
esBAF inh = Bmi1 luciferase reporter increase in mESCs, primary screen, esBAF inhibitor project, mouse ES cells, Bmi1 luciferase knock-in, single point; 24 h; 100% = twice the neutral-well signal; reporter increase, % at 12.5 µM; 2% of 350,000 active; AID 602393, 2012; in the data active means activation above about 40%;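 further: 0% = median of the plate's neutral control wells and 100% = double that signal; a rise in the Bmi1 reporter signal indicates esBAF inhibition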
rRNA inh HTS = reduced GFP signal of wild-type E. coli, primary screen, bacterial rRNA inhibitor project, GFP/RFP fluorescence, OD600, single point; E. coli WT GFP vs humanized-ribosome RFP mutants, 24 h; stronger effect = lower value; DMSO median 0, no signal -100; 1.6% of 350,000 active; GFP signal change (wild-type ribosome), % (no concentration beside the values);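 active means significant combined selectivity score with lowered wild-type GFP, culture density cut under 30%, mutant RFP and density less affected; inactive means any of these conditions unmet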
Active calls of the source: *; ? = inconclusive; · = no result shown.

SMILES | MITF TRPM1 HTS | Wnt bcat act | AF4-AF9 inh | esBAF inh | rRNA inh HTS
COc1ccc(C(=O)NCCC2=CCCCC2)cc1OC | · | · | · | 49.9* | ·
CCc1cc2c(=O)c(-c3cscn3)coc2cc1O | 24.6 | 5.4 | · | 90.0* | ·
CCC(=O)N1CC2(CCN(Cc3ccc(Cl)cc3)CC2)c2c([nH]c3cc(OC)ccc23)[C@@H]1CO | · | · | 26.1* | · | -4.9
COc1ccc(-c2cc(C(=O)N3CCCCCC3)c3ccccc3n2)c(OC)c1 | -5.1 | -0.9 | 1.1 | -2.7 | -33.2*
Cc1ccc(-c2csc(Nc3ccccn3)n2)cc1 | -9.7 | 1.7 | 1.9 | -58.6 | -40.0
COc1ccc(C#Cc2ccc([C@@H]3[C@H](CO)N4CCCCN(Cc5ccccc5F)C[C@@H]34)cc2)cc1 | · | · | 30.9* | 3.5 | -57.4
Cc1oc2ccc(O)cc2c1C(=O)c1ccc(Br)cc1 | 46.2 | 17.2 | 2.4 | · | -23.1*
COc1ccccc1NC(=O)C(=O)NCC1COc2ccccc2O1 (configuration not stated) | 0.6 | 0.2 | -76.5 | 1.6 | -22.9*
Cc1nc(C)c(C(=O)O)s1 | -2.4 | -1.7 | -12.7 | -3.4 | 6.7
CC(=O)Nc1ccc(Nc2cc(C)c3ccccc3n2)cc1 | · | -0.5 | 3.9 | 4.3 | -9.5
CCOC(=O)C1=C(C)N(C)C(=S)NC1c1cccc(Cl)c1Cl (configuration not stated) | -12.8 | 2.5 | 4.6 | · | -24.5*
CSc1nnc(NC(=O)C2CCCCC2)s1 | 34.2 | 11.9 | 0.3 | 45.3* | 14.1
CSc1ncccc1C(=O)OCC(=O)c1cc(C)n(CC2CCCO2)c1C (configuration not stated) | 24.2 | 9.6 | 6.4 | -28.7 | -11.8
CCc1sc(NC(C)=O)nc1-c1ccccc1 | 20.6 | · | -1.0 | 0.4 | -18.0
O=C1CC(c2ccccc2)CC(O)=C1C=NCc1ccccc1Cl (configuration not stated) | -28.7 | · | · | -16.9 | ·
CC(=O)Nc1nc2ccccc2n1Cc1ccccc1Cl | · | 1.5 | -3.2 | -8.3 | -23.2*
CCCCn1nnnc1C1(C)CCC(=O)N1CCc1ccc(O)cc1 (configuration not stated) | · | 0.0 | 0.3 | · | 4.2
CCOc1c2ccc(C(=O)N[C@H](C)C3CCCCC3)cc2nn1CCOC | 9.9 | -4.1 | 1.2 | 2.0 | 0.1
CC(=O)Nc1ccc(NC(=O)c2ccc(C)c(S(=O)(=O)Nc3cccc(C)c3)c2)cc1 | -10.1 | -0.9 | 0.2 | 8.8 | -26.8*
O=[N+]([O-])c1ccc(NN=C(C2CC2)C2CC2)c([N+](=O)[O-])c1 | · | -4.2 | -2.6 | -2.6 | -21.5*
Cc1[nH]nc2c1C(c1ccc(OC(=O)c3ccco3)cc1)C(C#N)=C(N)O2 (configuration not stated) | -10.1 | 3.5 | · | -3.8 | ·
CCS(=O)(=O)N1Cc2ccccc2CC1C(=O)N(C)CC(=O)Nc1cccc(F)c1 (configuration not stated) | 6.4 | -0.5 | -0.3 | 46.6* | 4.9
NC(=NC(=O)c1ccc(OCC(F)(F)F)nc1)c1ccc(Cl)cc1 | · | 2.3 | -4.8 | · | -13.2
Cc1csc(=NC(=O)c2ccccc2)n1C | · | 33.6* | · | ? | ·
CC(C)CN1CCC(=O)N([C@H](CN=[N+]=[N-])Cc2ccccc2)CC1 | 1.8 | -1.5 | -0.9 | · | 7.4
COc1ccc2c3c([nH]c2c1)[C@H](CO)N(C(C)=O)CC31CN(Cc2ccccc2Cl)C1 | · | · | 26.3* | · | -8.8
O=C(COC(=O)c1ccccc1NCCO)Nc1ccc(S(=O)(=O)NC2=NCCCCC2)cc1 | -4.3 | 3.3 | -8.3 | -0.2 | 0.9
Cc1c(C(=O)/C=C/N(C)C)nnn1-c1ccc(Cl)c(Cl)c1 | · | 47.7* | -11.6 | · | -9.4

Source: PubChem
